# Inconclusive results are not listed. Entries that show only a call come without a potency. Unmarked numbers belong to inactive results. Calls of active or inactive are those of the source. The call rests on the fitted dose curve; in most records, active means well fitted curve in the direction sought with a large enough effect; inconclusive means small, poorly fitted or top-dose-only effect, or another doubt; inactive means no such curve, though single readings can be large; an effect the other way counts as inactive or inconclusive. Where a SMILES comes first, the peptide text is derived from it. [ ]: non-standard residue; d: D form. 2Abz = Nc1ccccc1C(=O)O
# Legend:
# [1] = Primary qHTS for inhibitors of nuclear receptor binding SET domain protein 2 (NSD2) in an isogenic RCH-ACV NSD2 p.E1099K mutant (9B) (AID 1645876)
# [2] = Primary qHTS for inhibitors of nuclear receptor binding SET domain protein 2 (NSD2) in an RCH-ACV wild type WT cells (2C) (AID 1645877); further: potency means the concentration at half of the fitted maximal effect
# Further: nearly all actives have a fitted effect of over 70% in size.
smiles,measurement,setting,value
COc1cc(/C=C/C(=O)O[C@H]2[C@H](O)[C@@H](CO)O[C@@]2(CO)O[C@H]2O[C@H](COC(=O)c3ccc(O)cc3)[C@@H](O)[C@H](O)[C@H]2O)cc(OC)c1OC,Potency,[1],inactive
same,Potency,[2],inactive
COc1cc(CC(COC2OC(CO)C(O)C(O)C2O)c2cc(/C=C/CO)cc(OC)c2O)ccc1O (stereo not given),Potency,[1],inactive
same,Potency,[2],inactive
CC1(C)CC2C3=CCC4C5(C)CCC(OC6OC(C(=O)O)C(O)C(O)C6OC6OC(CO)C(O)C(O)C6OC6OC(CO)C(O)C(O)C6O)C(C)(CO)C5CCC4(C)C3(C)CCC2(C)C(OC2OCC(O)C(OC3OC(CO)C(O)C(O)C3O)C2O)C1O (stereo not given),"activity change, negative = viability loss",[1],-1.65% [at 9.23 µM]
same,"activity change, negative = cell killing",[2],-4.93% [at 9.23 µM]
CC1=C(CC(=O)O)c2cc(F)ccc2C1=Cc1ccc(S(C)(=O)=O)cc1,Potency,[1],inactive
same,Potency,[2],inactive
C[C@@H]1O[C@@H](O[C@H]2[C@H](O)[C@@H](C(=O)O)O[C@@H](O[C@H]3CC[C@@]4(C)C(CC[C@]5(C)C4CC=C4C6CC(C)(C)CC[C@]6(C(=O)O)CC[C@]45C)C3(C)C)[C@@H]2O[C@@H]2O[C@H](CO)[C@@H](O)[C@H](O)[C@H]2O)[C@H](O)[C@H](O)[C@H]1O (stereo not given in full),"activity change, negative = viability loss",[1],-6.46% [at 9.23 µM]
same,"activity change, negative = cell killing",[2],-4.73% [at 9.23 µM]
CC1=CCC2C(C)(CO)CCCC2(C)C1CC12OC1C(O)C(CO)=CC2O (stereo not given),Potency,[1],inactive
same,Potency,[2],inactive
C=C1C[C@]23C[C@H]1CC[C@H]2[C@]1(C)CCC[C@@]2(CO)C(=O)O[C@H]([C@H]21)[C@@H]3O,Potency,[1],inactive
same,Potency,[2],inactive
C/C(=C/CO)CC[C@@H]1[C@@]2(C)CCC[C@](C)(C(=O)O)C2CC[C@@]1(C)O (stereo not given in full),Potency,[1],inactive
same,Potency,[2],inactive
C=C[C@@]1(C)CC(=O)C2[C@](C)(O1)[C@@H](OC(C)=O)[C@@H](O)[C@H]1C(C)(C)CCC[C@]21C (stereo not given in full),"activity change, negative = viability loss",[1],1.01% [at 9.23 µM]
same,outcome,[2],inactive [at 9.23 µM]
C=CC(C)(O)CO[C@@H]1O[C@H](CO)[C@@H](O)[C@H](O)[C@H]1O (stereo not given in full),Potency,[1],inactive
same,Potency,[2],inactive
C=CC(C)(O)CC/C=C(\C)C(=O)OC1CC2(C(=O)O)CCC3(C)C(=CCC4C5(C)CCC(OC6OC(COC7OCC(O)C(O)C7O)C(O)C(OC7OCC(O)C(O)C7O)C6OC6OC(CO)C(O)C(O)C6OC6OCC(O)C(O)C6O)C(C)(C)C5CCC43C)C2CC1(C)C (stereo not given),"activity change, negative = viability loss",[1],-9.57% [at 9.23 µM]
same,"activity change, negative = cell killing",[2],-5.78% [at 9.23 µM]
CC1(C)CC[C@]2(C(=O)O)CC[C@]3(C)C(=CCC4[C@@]5(C)CCC(O[C@@H]6OC[C@H](O)[C@H](O)[C@H]6O[C@@H]6O[C@H](CO)[C@@H](O)[C@H](O)[C@H]6O)[C@@](C)(CO)C5CC[C@]43C)[C@@H]2C1 (stereo not given in full),Potency,[1],inactive
same,Potency,[2],inactive
C/C=C/C=C/C(CC(=O)O)Nc1ccc(C=O)cc1 (stereo not given),Potency,[1],inactive
same,Potency,[2],inactive
COC1=CC(=O)O[C@@H](CCc2ccccc2)[C@@H]1O,Potency,[1],inactive
same,Potency,[2],inactive
CCC(C)C1NC(=O)C2CCCN2C(=O)C(C(C)C)NC(=O)c2ccccc2NC(=O)C(Cc2ccc(O)cc2)NC(=O)C(C)NC(=O)C(C(C)O)NC1=O (stereo not given) (cyclo([2Abz]VPITAY); configuration not given here),Potency,[1],inactive
same,Potency,[2],inactive
C[C@@H]1O[C@@H](O[C@@H]2[C@@H](O)[C@@H](O)[C@H](O[C@@H]3[C@@H](O)[C@@H](O[C@]4(CO)O[C@H](CO)[C@@H](O)[C@@H]4OC(=O)/C=C/c4ccc(O)cc4)O[C@H](CO)[C@H]3OC(=O)/C=C/c3ccc(O)cc3)O[C@H]2C)[C@H](O)[C@H](O)[C@H]1O,outcome,[1],inactive [at 9.23 µM]
same,"activity change, negative = cell killing",[2],1.92% [at 9.23 µM]
CC1(C)NC2N(C1=O)c1ccccc1C2(O)CC(C(=O)O)n1cnc2ccccc2c1=O (stereo not given),Potency,[1],inactive
same,Potency,[2],inactive
CC1=C2C(=O)C=C(CO)[C@@H]2[C@H]2OC(=O)[C@H](C)[C@@H]2[C@@H](O)C1,Potency,[1],inactive
same,Potency,[2],inactive
CC(C)C1=CCC(C)(O)C(OC2OC(CO)C(O)C(O)C2O)C1 (stereo not given),Potency,[1],inactive
same,Potency,[2],inactive
C[C@@H]1C[C@H]2[C@@H]3CCC4=CC(=O)C=C[C@]4(C)[C@@]3(F)[C@@H](O)C[C@]2(C)[C@@]1(O)C(=O)COP(=O)(O)O,Potency,[1],inactive
same,Potency,[2],91.6 nM (active)
CC[C@H](C)/C=C(C)/C=C/C(=O)Cc1cc(O)c(C)c(O)c1C=O,Potency,[1],inactive
same,Potency,[2],inactive
CC(=O)O[C@@H]1C[C@]2(C)[C@@]3(CCC4[C@@]5(C)CC[C@H](O[C@@H]6O[C@H](C(=O)O)[C@@H](O)[C@H](O[C@@H]7O[C@H](CO)[C@H](O)[C@H](O)[C@H]7O[C@@H]7O[C@@H](C)[C@H](O)[C@@H](O)[C@H]7O[C@@H]7OC[C@](O)(CO)[C@H]7O)[C@H]6O[C@@H]6O[C@H](CO)[C@H](O)[C@H](O)[C@H]6O)C(C)(C)C5CC[C@]42C)O[C@@H](O)[C@]12C3CC(C)(C)[C@@H](OC(=O)/C=C/c1ccc(O)c(O)c1)[C@@H]2OC(=O)/C=C/c1ccccc1 (stereo not given in full),"activity change, negative = viability loss",[1],-5.24% [at 9.23 µM]
same,"activity change, negative = cell killing",[2],-4.25% [at 9.23 µM]
CC(=O)N[C@H](Cc1ccc(O)cc1)C(=O)N[C@H](CCCN=C(N)N)C(=O)N[C@H](Cc1ccccc1)C(N)=O (Ac-[dY]-[dR]-[dF]-NH2),Potency,[1],inactive
same,Potency,[2],inactive
COc1cc(/C=C/C(=O)OC2CC(C)=C(C(=O)O)/C2=C/CO[C@@H]2O[C@H](CO)[C@@H](O)[C@H](O)[C@H]2O)ccc1O (stereo not given in full),Potency,[1],inactive
same,Potency,[2],inactive
CC1=C2C(=O)O[C@@H](c3ccoc3)[C@]2(C)CCC1,Potency,[1],inactive
same,Potency,[2],inactive
CCC(C)(O)C(O)C(=O)OCc1ccc(O[C@@H]2O[C@H](CO)[C@@H](O)[C@H](O)[C@H]2O)cc1 (stereo not given in full),Potency,[1],inactive
same,Potency,[2],inactive
C=C(C)[C@@H](C)[C@H]1O[C@]23C[C@]4(CO2)C(CCC2[C@@]5(C)CC[C@H](O[C@@H]6OC[C@H](O)[C@H](O[C@@H]7O[C@H](CO)[C@@H](O)[C@H](O)[C@H]7O)[C@H]6O[C@@H]6O[C@@H](CO)[C@H](O)[C@H]6O)C(C)(C)C5CC[C@]24C)C3[C@@](C)(O)[C@@H]1OC(C)=O (stereo not given in full),outcome,[1],inactive [at 9.23 µM]
same,outcome,[2],inactive [at 9.23 µM]
COC(=O)[C@@]1(O)C=CC[C@@H]2[C@@]3(C)C[C@@H](c4ccoc4)OC(=O)[C@H]3CC[C@]21C,Potency,[1],inactive
same,Potency,[2],inactive
CC(=O)OC[C@@]12[C@H](O)C[C@@H](C)[C@]3(C[C@@H](c4ccoc4)OC3=O)[C@H]1C[C@H](O)C[C@]21CO1,Potency,[1],inactive
same,Potency,[2],inactive
C[C@@H](OC(=O)/C=C/c1ccc(O)cc1)C1=C[C@]2(C=C[C@@H]3C(C(=O)O)=CO[C@@H](O[C@@H]4O[C@H](CO[C@@H]5O[C@H](CO)[C@@H](O)[C@H](O)[C@H]5O)[C@@H](O)[C@H](O)[C@H]4O)[C@@H]32)OC1=O,Potency,[1],inactive
same,Potency,[2],inactive
CC1CCC2(NC1)OC1C(=O)C3C4CCC5CC(O[C@@H]6O[C@H](CO)[C@@H](O)[C@H](O)[C@H]6O[C@@H]6O[C@@H](C)[C@H](O)[C@@H](O)[C@H]6O)CCC5(C)C4CCC3(C)C1C2C (stereo not given in full),Potency,[1],inactive
same,Potency,[2],inactive
CC(=O)N[C@H]1CCN(c2ccc(C3=NOC(CN[S+](=O)([O-])C(C)C)C3)cc2F)C1 (stereo not given in full),Potency,[1],inactive
same,Potency,[2],inactive
CC(=O)OCC1=C[C@H](O)[C@@H]2C(C(=O)O)=CO[C@@H](O[C@@H]3O[C@H](CO)[C@@H](O)[C@H](O)[C@H]3O)[C@H]12,Potency,[1],inactive
same,Potency,[2],inactive
CC(=O)c1c(O)cc2cccc3c2c1CC(C)(O)O3 (stereo not given),Potency,[1],inactive
same,Potency,[2],inactive
CC(=O)OC1C=C(C(=O)O)C2(CO)CCC(C)C(C)(CCc3ccoc3)C2C1 (stereo not given),Potency,[1],inactive
same,Potency,[2],inactive
O=C(/C=C/c1ccc(O)cc1)O[C@H]1[C@@H]2C=CO[C@@H](O[C@@H]3O[C@H](CO)[C@@H](O)[C@H](O)[C@H]3O)[C@@H]2[C@@]2(CO)O[C@@H]12,Potency,[1],inactive
same,Potency,[2],inactive
CC(=O)O[C@@]1(C)C[C@@H](O)[C@]2(O)C=CO[C@@H](O[C@@H]3O[C@H](CO)[C@@H](O)[C@H](O)[C@H]3O)[C@@H]21,Potency,[1],inactive
same,Potency,[2],inactive
CC(C)(O)c1ccc2c(c1)C(O)CC1C(C)(C(=O)O)CCCC21C (stereo not given),Potency,[1],inactive
same,Potency,[2],inactive
COc1cc(/C=C/C(=O)OC2[C@H](O)CC(O)(C(=O)O)C[C@H]2O)ccc1O (stereo not given in full),Potency,[1],inactive
same,Potency,[2],inactive
CN1C(=O)c2ccccc2NC(=O)[C@]12O[C@@H]2c1cccc(O)c1,Potency,[1],inactive
same,Potency,[2],inactive
CC1NC(=O)C(Cc2c[nH]c3ccccc23)NC1=O (stereo not given),Potency,[1],inactive
same,Potency,[2],inactive
CC1CCC2(O1)C(C)(C)CC(O[C@@H]1O[C@H](CO[C@@H]3OC[C@](O)(CO)[C@H]3O)[C@@H](O)[C@H](O)[C@H]1O)CC2(C)O (stereo not given in full),Potency,[1],inactive
same,Potency,[2],inactive
COc1ccc(/C=C/C(=O)O[C@@H]2[C@@H](O)[C@H](C)O[C@@H](OC3C4C=COC(O[C@@H]5O[C@H](CO)[C@@H](O)[C@H](O)[C@H]5O)C4C4(CO)OC34)[C@@H]2O)cc1OC (stereo not given in full),Potency,[1],inactive
same,Potency,[2],inactive
C[C@@H]1O[C@@H](O[C@H]2[C@H](O[C@H]3CO[C@@H](O[C@H]4CC[C@@]5(C)C(CC[C@]6(C)C5CC[C@]57OC[C@@]8(CC[C@](C)(CO)CC85)[C@H](O)C[C@]76C)C4(C)C)[C@H](O[C@@H]4O[C@H](CO)[C@@H](O)[C@H](O)[C@H]4O)[C@H]3O)O[C@H](CO)[C@@H](O)[C@@H]2O)[C@H](O)[C@H](O)[C@H]1O (stereo not given in full),outcome,[1],inactive [at 9.23 µM]
same,outcome,[2],inactive [at 9.23 µM]
O=C(/C=C/c1ccc(O)cc1)OC[C@]12O[C@H]1[C@@H](O)[C@@H]1C=CO[C@@H](O[C@@H]3O[C@H](CO)[C@@H](O)[C@H](O)[C@H]3O)[C@@H]12,Potency,[1],inactive
same,Potency,[2],inactive

# Reference: PubChem BioAssay (NCATS)
